Out of some 370,000 compounds screened, about 3,800 (1%) were called active. The entries come from a sample that favours actives as a whole. A number with no mark means an inactive call. Cut-off read from the data, not from the text of the source: active = activation above about 7.8%; inactive = the rest.
Assay: SMARCA2 (BRM) function activators, primary screen, cell-based, luminescence, high throughput (AID 652017);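 note: 0% = vehicle wells and 100% = reference activator wells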
Conditions: MG213 cells, MMTV-luciferase reporter, dexamethasone, overnight; at 9.1 µM; hits give high values

| SMILES | activation |
| --- | --- |
| CCN(CC)CCNC(=O)c1sc2ncn(CC(=O)Nc3ccc(C)c(Cl)c3)c(=O)c2c1C | 7.84% (active) |
| O=C(Nc1cc(=O)[nH]c2ncnn12)c1ccccc1Cl | 8.25% (active) |
| CC(CCN1CCC(C(O)(c2ccccc2)c2ccccc2)CC1)Oc1ccc(C(F)(F)F)cc1 (stereo not drawn) | 0.64% |
| Cc1c[nH]c2cccc(-c3ccc(Cl)cc3)c12 | -2.85% |
| C[C@@H](NC(=O)c1ccccc1OCC(=O)Nc1ccc(I)cc1)C(=O)N(C)Cc1ccccc1 | -3.4% |
| N#CCC[C@H]1CC[C@]2(CCCN(Cc3ccc(Cl)cc3)C2)O1 | -3.04% |
| CCCSC(=S)NC1CCS(=O)(=O)C1 (stereo not drawn) | 8.13% (active) |
| COc1cccc(/C=C2\CC3(OC(C)=O)CCCN2C3)c1 (stereo not drawn) | 1.54% |
| C=CCN1C(=O)[C@@H](CC(=O)N2CCN(C(=O)OCC)CC2)[C@]2(C(=O)OCC)CCCCC/C=C/12 | 0.06% |
| COc1ccccc1CCNC(=O)C1CCN(c2nc(C)cc(C)n2)CC1 | -2.87% |
| O=C(O)c1ccccc1-c1ccccc1C(=O)NCCc1ccccc1 | 1.35% |
| Cc1ccsc1-c1nc(CSCC(=O)NCCN2CCCC2)c(C)o1 | 8.31% (active) |
| Cc1cc(=O)[nH]c(Nc2cccc(Br)c2)n1 | -1.71% |
| COC(=O)C1=C(C)N(Cc2ccc(F)cc2)C(=S)NC1c1cccc(Cl)c1 (stereo not drawn) | -3.14% |
| CC(=O)c1cc(CN2CCC(n3nccc3NC(=O)c3ccccc3Cl)CC2)cs1 | -2.24% |
| C=C1C(=O)[C@]23C[C@H]1CCC2[C@@]1(C)C(C[C@@H]3O)[C@](C)(C(=O)O)CC[C@@H]1O (stereo partly drawn) | 28.1% (active) |
| S=C(NCCCc1cnc[nH]1)NCCCN(Cc1ccc(Cl)c(Cl)c1)c1ccc(Br)cn1 | -3.8% |
| Cc1cnc(C(=O)N2CCCC(C(=O)c3ccc(C(F)(F)F)cc3)C2)cn1 (stereo not drawn) | 1.89% |
| COc1ccc(C(=O)CSc2nnc(-c3cnccn3)n2-c2ccc(C)cc2)cc1 | -2.56% |
| Cc1ccc(OCc2nnc(SC/C=C/c3ccccc3)n2Cc2ccco2)cc1 | -4.07% |
| COC(=O)[C@]12CCCCC=C1N(Cc1ccco1)C(=O)[C@H](CC(=O)NCC1CCCCC1)C2 | -5.18% |
| O=C(COC(=O)CNC(=O)c1ccco1)Nc1ccc(F)cc1 | -3.14% |

| SMILES | activation |
| --- | --- |
| O=C(C1CCC1)N1CCN(S(=O)(=O)c2ccc([N+](=O)[O-])cc2)CC1 | 9.83% (active) |
| Cc1ccccc1NC(=O)COC(=O)c1ccc(Sc2ncn[nH]2)c([N+](=O)[O-])c1 | -3.59% |
| Cc1nnc(NC(=O)Cn2c(=O)sc3ccccc32)s1 | 8.41% (active) |
| O=C1Nc2ccccc2-n2nnnc2C1N1CCN(c2cccc(C(F)(F)F)n2)CC1 (stereo not drawn) | 3.09% |
| c1ccc2cc3c(NCCN4CCOCC4)ccnc3cc2c1 | 15.8% (active) |
| Clc1ccc(-n2c(COc3ccccc3)nnc2SCc2nc3ccccc3[nH]2)cc1 | -4.61% |
| COc1ccc(N2CC(C(=O)N[C@@H](C)C(=O)N3CCCCC3)CC2=O)cc1 (stereo partly drawn) | 1.33% |
| O=C(OC12CCCN(C1)/C(=C/c1cccnc1)C2)C1CCCC1 (stereo not drawn) | -1.64% |
| CC(C)CSc1nnc(-c2cccnc2)n1Cc1ccccc1 | -4.95% |
| CC1CCN(CC(=O)c2c[nH]c3ccccc23)CC1 | 4.35% |
| Cc1ccccc1OCCOc1ccc([N+](=O)[O-])cc1/C=N/n1cnnc1 | -1.85% |
| O=C(N[C@H]1CC[C@H](CC(=O)N2CCCCC2)O[C@@H]1CO)c1cccc(F)c1 | 8.81% (active) |
| CCCNC(=O)Nc1ccc2c(c1)C(=O)N(C)[C@H]1CC[C@H](CC(=O)NCC3CCCCC3)O[C@@H]1CO2 | -2.38% |
| Cc1ccc(-n2c(SCC(=O)Nc3ccc(S(=O)(=O)Nc4nccs4)cc3)nnc2-c2cccnc2)cc1 | -5.55% |
| CCn1c(SCC(C)=O)nc2sc3c(c2c1=O)CCCC3 | -0.23% |
| COc1ccc(CN2CCOC2=O)cc1OC | -2.13% |
| O=C(Nc1ccccc1C(F)(F)F)c1cc(-c2ccc(O)cc2)on1 | 1.17% |
| O=C(CCl)NC1CCCCN(Cc2cccc(C(F)(F)F)c2)C1=O (stereo not drawn) | -2.12% |
| Cc1cc(C)cc(-c2nnc(SCC(=O)NC3CC3)o2)c1 | 2.96% |
| Cc1cccc(OC(C)C(=O)N2CCc3ccccc3C2)c1 (stereo not drawn) | -2.36% |
| C[C@@H]1CN([C@H](C)CO)C(=O)CCCn2cc(nn2)CO[C@H]1CN(C)S(=O)(=O)c1ccc(Oc2ccccc2)nc1 | -2.13% |

— PubChem BioAssay AID652017 (The Scripps Research Institute Molecular Screening Center, 2013)
